Experimental findings from PubChem BioAssay (NCI) are described below.

Test systems include HCT-15 colon; HT29 colon; SNB-75 CNS; SNB-19 CNS; U251 CNS; PC-3 prostate; SK-MEL-5 melanoma; UACC-62 melanoma; LOX IMVI melanoma; SK-MEL-28 melanoma.
Assay in all cases: NCI-60 one-dose screen, 48 h (100 = growth as untreated, 0 = no growth, -100 = all killed)
Holding throughout (details): 10 µM unless noted

Compounds without any hit were thinned out: in the full panel of roughly 83,000, 20% have a hit.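 Method: cells in 96-well plates; compound added at one concentration; 48 h incubation; percent growth measured; values under 10 scored active.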 Values without a mark were called inactive. Activity calls are given as the source filed them.

As to `COc1cc(/C=C/C(=O)c2cnn(-c3cc(=O)[nH]c4ccc(Br)cc34)c2C)cc(OC)c1OC`, the growth was -54.9% (active) in the assay on HCT-15 colon; -58.7% (active) in the assay with HT29 colon; 9.81% (active) in the assay on SNB-75 CNS; -2.48% (active) with SNB-19 CNS; -76.7% (active) in the assay with U251 CNS; -23.9% (active) in the assay on PC-3 prostate. Also, the growth is -96.2% (active) in the assay with SK-MEL-5 melanoma, -71.7% (active) in the assay on UACC-62 melanoma, -89.8% (active) in the assay on LOX IMVI melanoma and -53% (active) in the assay with SK-MEL-28 melanoma.
In the case of `C/C(=N/O)c1ccc(NC(=O)CSc2nnc(-c3ccc4nc(-c5ccc(Cl)cc5)[nH]c4c3)o2)cc1`, the growth is 99.1% in the assay on HCT-15 colon; 93.2% with HT29 colon; 55.8% in the assay on SNB-75 CNS; 20.8% with SNB-19 CNS; -58.8% (active) with U251 CNS; 41% in the assay on PC-3 prostate. Besides, the growth was 11% in the assay on SK-MEL-5 melanoma, 10.5% in the assay on UACC-62 melanoma, -64.4% (active) in the assay on LOX IMVI melanoma and -61.5% (active) in the assay with SK-MEL-28 melanoma.
Regarding `O=C(CSc1nc2sc3c(c2c(=O)n1-c1ccc(Cl)cc1)CCCC3)NNC(=O)c1ccc(F)cc1`, the growth is 91.8% with HCT-15 colon; 107% in the assay on HT29 colon; 76% in the assay on SNB-75 CNS; 32% in the assay on SNB-19 CNS; 37.8% in the assay on U251 CNS; 81.9% in the assay on PC-3 prostate. In addition, the growth in the assay with SK-MEL-5 melanoma was 66.9%; with UACC-62 melanoma, 41.1%; in the assay with LOX IMVI melanoma it was 64.2%; with SK-MEL-28 melanoma, 87%.
Regarding `Nc1cc(-c2c[nH]c3ccc(Cl)cc23)nc2cc(-c3c[nH]c4ccccc34)nn12`, the growth in the assay with HCT-15 colon was -87.1% (active); in the assay on HT29 colon, -59.7% (active); in the assay on SNB-75 CNS, 19.4%; in the assay on SNB-19 CNS it was -59.5% (active); with U251 CNS, -74.4% (active); with PC-3 prostate, -12% (active). Also, the growth is -87% (active) with SK-MEL-5 melanoma, -82.7% (active) in the assay on UACC-62 melanoma, -94.6% (active) in the assay on LOX IMVI melanoma and -66.9% (active) in the assay with SK-MEL-28 melanoma.
In the case of `COc1cc(/C=C/C(=O)c2cnn(-c3cc(=O)[nH]c4ccccc34)c2C)cc(OC)c1OC`, the growth in the assay with HCT-15 colon was 12.2%; in the assay with HT29 colon, 9.84% (active); in the assay with SNB-75 CNS it was 71.9%; in the assay with SNB-19 CNS, 26.6%; with U251 CNS, 9.13% (active); with PC-3 prostate, 43.3%. In addition, the growth is -24.9% (active) in the assay with SK-MEL-5 melanoma, 29.9% in the assay on UACC-62 melanoma, 13.5% in the assay with LOX IMVI melanoma and 36.5% with SK-MEL-28 melanoma.
For the compound `Clc1ccc(Nc2nnc(-c3c[nH]c4ccccc34)o2)cc1`, the growth in the assay with HCT-15 colon is 40.4%; in the assay on HT29 colon, 88.6%; in the assay on SNB-75 CNS, 59.5%; in the assay with SNB-19 CNS, 85.5%; in the assay on U251 CNS it was 76.4%; in the assay with PC-3 prostate, 60.7%. Further, the growth in the assay with SK-MEL-5 melanoma was 87.6%; with UACC-62 melanoma it was 65.4%; in the assay on LOX IMVI melanoma, 58.1%; in the assay on SK-MEL-28 melanoma, 91.1%.
Take `O=C(Cc1c(-c2ccccc2[N+](=O)[O-])n(-c2ncnc3c2c(-c2ccccc2)c(-c2ccccc2)n3Cc2ccccc2)[nH]c1=O)c1ccc(Cl)c(Cl)c1`: the growth in the assay on HCT-15 colon is 46.9%; in the assay on HT29 colon, 18.4%; in the assay on SNB-75 CNS, 14%; in the assay on SNB-19 CNS, 16.8%; with U251 CNS it was 28.1%; in the assay on PC-3 prostate, 8.7% (active). The growth in the assay on SK-MEL-5 melanoma is -45.3% (active); in the assay with UACC-62 melanoma, -9.59% (active); in the assay with LOX IMVI melanoma, 14.9%; in the assay on SK-MEL-28 melanoma it was 27.8%.
On to `O=C(c1ccc(Cl)cc1)C1[C@H](c2ccccc2Cl)[C@@H](c2ccccc2)NC12C(=O)Nc1ccc(Br)cc12` (stereo partly drawn), for which the growth in the assay on HCT-15 colon was -83.8% (active); in the assay with HT29 colon, -82.3% (active); in the assay on SNB-75 CNS, -28.7% (active); with SNB-19 CNS, -54.6% (active); with U251 CNS it was -71.6% (active); with PC-3 prostate it was -27.9% (active). Further, the growth was -95.5% (active) in the assay with SK-MEL-5 melanoma, -86.2% (active) in the assay on UACC-62 melanoma, -100% (active) in the assay with LOX IMVI melanoma and -95.4% (active) in the assay with SK-MEL-28 melanoma.
With `COc1cc2cc(C(=O)N3C[C@@H](CCl)c4c3cc(OC(=O)N(CCC(=O)N3CCN(C)CC3)C3CCCCC3)c3ccccc43)[nH]c2c(OC)c1OC`, the growth with HCT-15 colon was -34.5% (active); in the assay on HT29 colon, -34.5% (active); in the assay on SNB-75 CNS, -75.7% (active); in the assay with SNB-19 CNS it was -5.79% (active); in the assay on U251 CNS, -63.4% (active); in the assay on PC-3 prostate, -17.8% (active). For the same compound, the growth was -99.2% (active) in the assay with SK-MEL-5 melanoma, -94.5% (active) in the assay with UACC-62 melanoma, -96.6% (active) in the assay with LOX IMVI melanoma and -97.5% (active) with SK-MEL-28 melanoma.
As for `CN(C)c1nc(NCCNS(=O)(=O)c2ccc(C(=O)/C=C/c3ccc(C(F)(F)F)cc3)cc2)nc(N2CCOCC2)n1`, the growth with HCT-15 colon is -78.2% (active); with HT29 colon it was -73% (active); in the assay with SNB-75 CNS, 59.5%; in the assay with SNB-19 CNS, 57.8%; in the assay on U251 CNS, -85.5% (active); with PC-3 prostate, -60.1% (active). Moreover, the growth was -42.8% (active) in the assay on SK-MEL-5 melanoma, 48.2% in the assay with UACC-62 melanoma, -99.2% (active) in the assay with LOX IMVI melanoma and -9.43% (active) in the assay with SK-MEL-28 melanoma.
For `NC(=O)c1ccc(-c2ccc3ncnc(N4CCc5cc(F)c(Cl)cc54)c3c2)cn1`, the growth was 59.9% with HCT-15 colon; 91.6% in the assay on HT29 colon; 106% in the assay on SNB-75 CNS; 74.3% in the assay with SNB-19 CNS; 87.4% in the assay with U251 CNS; 50.8% with PC-3 prostate. The growth was 76.2% in the assay with SK-MEL-5 melanoma, 71.8% with UACC-62 melanoma, 57% in the assay on LOX IMVI melanoma and 91.7% in the assay on SK-MEL-28 melanoma.
In the case of `COc1ccc(-c2cc(-c3cc(C(C)C)c(O)cc3C)nn2-c2ccc(S(N)(=O)=O)cc2)cc1`, the growth in the assay with HCT-15 colon is 3.06% (active); with HT29 colon, 88.4%; in the assay with SNB-75 CNS it was -0.16% (active); in the assay with SNB-19 CNS, 30%; in the assay on U251 CNS, 14.4%; in the assay on PC-3 prostate it was 49.3%. For the same compound, the growth in the assay with SK-MEL-5 melanoma is 48.6%; with LOX IMVI melanoma, 22.6%; in the assay with SK-MEL-28 melanoma, 58.8%.
For the compound `Clc1ccc(-c2nc3c4c(-c5ccccc5)c(-c5ccccc5)n(Cc5ccccc5)c4ncn3n2)cc1`, the growth was 13.6% in the assay with HCT-15 colon; -2% (active) in the assay with HT29 colon; -23.1% (active) in the assay with SNB-75 CNS; 8.49% (active) in the assay with SNB-19 CNS; 15.1% in the assay with U251 CNS; -1.48% (active) in the assay with PC-3 prostate. For the same compound, the growth is -94.6% (active) in the assay on SK-MEL-5 melanoma, 11.9% in the assay on LOX IMVI melanoma and 36.2% in the assay with SK-MEL-28 melanoma.
